Source: PubChem BioAssay AID1159580 (chemical genetic matrix, 2015)
Out of some 5,500 compounds screened, about 2,000 (36%) were called active. About 18% were inconclusive and are not listed. No stated cut-off is given here; in the data, active means normalized growth mostly below about 0.91 (no sharp cut-off); inconclusive means no clear call, values can overlap the other calls; inactive means mostly above about 0.92. Some of the results follow.

Assay: chemical genetic growth profiling, strain panel (AID 1159580);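 further: tested at 20 µM; growth read once vehicle control cultures reached saturation at 30 °C; 1 = growth at the plate median or of vehicle wells; lower values mean less growth of the strain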
Settings: growth OD

Measured: normalized growth

Cc1cc(O)cc(O)c1C(=O)O
inactive: S. cerevisiae deletion strains, locus YJR066W, strain TOR1, hits give low values 1.01 | S. cerevisiae deletion strains, locus YJR075W, strain HOC1, hits give low values 1.01 | S. cerevisiae deletion strains, locus YKL009W, strain mrt4, hits give low values 0.964 | S. cerevisiae deletion strains, locus YKL068W, hits give low values 0.992 | S. cerevisiae deletion strains, locus YKL085W, strain MDH1 (second series), hits give low values 1 | S. cerevisiae deletion strains, locus YKL085W, strain MDH1, hits give low values 1 | S. cerevisiae deletion strains, locus YKL160W, strain elf1, hits give low values 0.994 | S. cerevisiae deletion strains, locus YKL190W, strain CNB1, hits give low values 0.978 | S. cerevisiae deletion strains, locus YKR001C, strain vps1, hits give low values 1.01 | S. cerevisiae deletion strains, locus YKR026C, strain gcn3, hits give low values 1.02 | S. cerevisiae deletion strains, locus YKR091W, strain srl3, hits give low values 1.01 | S. cerevisiae deletion strains, locus YLL001W, strain dnm1, hits give low values 0.992 | S. cerevisiae deletion strains, locus YLL026W, hits give low values 1.02 | S. cerevisiae deletion strains, locus YLL041C, strain sdh2, hits give low values 1.03 | S. cerevisiae deletion strains, locus YLR027C, strain aat2, hits give low values 1.03 | S. cerevisiae deletion strains, locus YLR039C, strain RIC1, hits give low values 1.19 | S. cerevisiae deletion strains, locus YLR058C, strain SHM2, hits give low values 1.02 | S. cerevisiae deletion strains, locus YLR102C, strain apc9, hits give low values 1.01 | S. cerevisiae deletion strains, locus YLR113W, strain HOG1, hits give low values 1.09 | S. cerevisiae deletion strains, locus YLR221C, strain rsa3, hits give low values 1.04 | S. cerevisiae deletion strains, locus YLR258W, strain gsy2, hits give low values 1.04 | S. cerevisiae deletion strains, locus YLR262C, strain YPT6 (second series), hits give low values 1.04 | S. cerevisiae deletion strains, locus YLR268W, strain sec22, hits give low values 1.04 | S. cerevisiae deletion strains, locus YLR320W, strain mms22, hits give low values 1.03 | S. cerevisiae deletion strains, locus YLR330W, strain CHS5, hits give low values 1.01 | S. cerevisiae deletion strains, locus YLR342W, strain FKS1 (second series), hits give low values 1.02 | S. cerevisiae deletion strains, locus YLR342W, strain FKS1, hits give low values 1.03 | S. cerevisiae deletion strains, locus YLR357W, strain rsc2, hits give low values 1.01 | S. cerevisiae deletion strains, locus YLR370C, strain arc18, hits give low values 1.01 | S. cerevisiae deletion strains, locus YLR371W, strain rom2, hits give low values 0.987 | S. cerevisiae deletion strains, locus YLR384C, strain iki3, hits give low values 1.03 | S. cerevisiae deletion strains, locus YLR418C, strain cdc73, hits give low values 1.02 | S. cerevisiae deletion strains, locus YML016C, strain PPZ1, hits give low values 1.01 | S. cerevisiae deletion strains, locus YML032C, strain rad52, hits give low values 0.99 | S. cerevisiae deletion strains, locus YML120C, strain ndi1, hits give low values 1.01 | S. cerevisiae deletion strains, locus YML124C, strain tub3, hits give low values 0.989 | S. cerevisiae deletion strains, locus YMR058W, strain fet3, hits give low values 1.03 | S. cerevisiae deletion strains, locus YMR078C, strain ctf18, hits give low values 1 | S. cerevisiae deletion strains, locus YMR125W, strain sto1, hits give low values 1 | S. cerevisiae deletion strains, locus YMR129W, hits give low values 1 | S. cerevisiae deletion strains, locus YMR205C, strain PFK2, hits give low values 1 | S. cerevisiae deletion strains, locus YMR223W, strain ubp8, hits give low values 0.978 | S. cerevisiae deletion strains, locus YMR231W, strain pep5, hits give low values 1.01 | S. cerevisiae deletion strains, locus YMR307W, strain GAS1, hits give low values 1.19 | S. cerevisiae deletion strains, locus YNL067W, strain RPL9B, hits give low values 0.991 | S. cerevisiae deletion strains, locus YNL071W, strain lat1, hits give low values 1.01 | S. cerevisiae deletion strains, locus YNL153C, strain GIM3, hits give low values 0.998 | S. cerevisiae deletion strains, locus YNL183C, strain NPR1, hits give low values 1.01 | S. cerevisiae deletion strains, locus YNL209W, strain ssb2, hits give low values 1 | S. cerevisiae deletion strains, locus YNL233W, strain BNI4, hits give low values 1.04 | S. cerevisiae deletion strains, locus YNL248C, strain rpa49, hits give low values 1.03 | S. cerevisiae deletion strains, locus YNL250W, strain rad50, hits give low values 0.905 | S. cerevisiae deletion strains, locus YNL271C, strain bni1, hits give low values 0.98 | S. cerevisiae deletion strains, locus YNL298W, strain CLA4, hits give low values 1.01 | S. cerevisiae deletion strains, locus YNL307C, strain MCK1, hits give low values 1 | S. cerevisiae deletion strains, locus YNL322C, strain KRE1 (second series), hits give low values 1 | S. cerevisiae deletion strains, locus YNR049C, strain mso1, hits give low values 1.02 | S. cerevisiae deletion strains, locus YNR052C, strain pop2, hits give low values 1 | S. cerevisiae deletion strains, locus YOL012C, strain htz1 0.732 | S. cerevisiae deletion strains, locus YOL147C, strain pex11, hits give low values 0.988 | S. cerevisiae deletion strains, locus YOR001W, strain rrp6, hits give low values 1.02 | S. cerevisiae deletion strains, locus YOR061W, strain CKA2, hits give low values 1.02 | S. cerevisiae deletion strains, locus YOR069W, strain VPS5, hits give low values 1.01 | S. cerevisiae deletion strains, locus YOR070C, strain gyp1, hits give low values 1.02 | S. cerevisiae deletion strains, locus YOR080W, strain dia2, hits give low values 1.02 | S. cerevisiae deletion strains, locus YOR083W, strain WHI5, hits give low values 0.989 | S. cerevisiae deletion strains, locus YOR106W, strain vam3, hits give low values 0.98 | S. cerevisiae deletion strains, locus YOR136W, strain idh2, hits give low values 0.991 | S. cerevisiae deletion strains, locus YOR144C, strain elg1, hits give low values 0.996 | S. cerevisiae deletion strains, locus YOR184W, strain ser1, hits give low values 1.09 | S. cerevisiae deletion strains, locus YOR231W, strain MKK1, hits give low values 1.11 | S. cerevisiae deletion strains, locus YOR265W, strain rbl2, hits give low values 1.01 | S. cerevisiae deletion strains, locus YOR270C, strain vph1, hits give low values 1.07 | S. cerevisiae deletion strains, locus YOR290C, strain snf2, hits give low values 1 | S. cerevisiae deletion strains, locus YOR316C, strain cot1, hits give low values 0.977 | S. cerevisiae deletion strains, locus YPL051W, strain arl3, hits give low values 0.986 | S. cerevisiae deletion strains, locus YPL055C, strain LGE1, hits give low values 1.09 | S. cerevisiae deletion strains, locus YPL078C, strain atp4, hits give low values 0.997 | S. cerevisiae deletion strains, locus YPL106C, strain sse1, hits give low values 0.986 | S. cerevisiae deletion strains, locus YPL240C, strain hsp82, hits give low values 1.01 | S. cerevisiae deletion strains, locus YPL241C, strain CIN2, hits give low values 0.999 | S. cerevisiae deletion strains, locus YPL256C, strain CLN2, hits give low values 1.09 | S. cerevisiae deletion strains, locus YPR119W, strain clb2, hits give low values 0.981 | S. cerevisiae deletion strains, locus YPR141C, strain kar3, hits give low values 0.973 | S. cerevisiae deletion strains, locus YPR163C, strain tif3, hits give low values 1 | S. cerevisiae deletion strains, locus YPR167C, strain met16, hits give low values 0.996 | S. cerevisiae deletion strains, strain wtn01, hits give low values 1.02 | S. cerevisiae strains, strain wild type, hits give low values 1.03
